This is part of a sample that, as a whole, favours compounds with a hit. Of some 83,000 tested, about 20% had one in any assay.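 Treatment: one concentration, 48 hours, 96-well format. Scoring: percent growth, with anything below 10 considered active.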 Values without a mark were called inactive. The source made the active and inactive calls.
What was measured:
Test in all cases: NCI-60 one-dose screen, 48 h (100 = growth as untreated, 0 = no growth, -100 = all killed)
Settings in all cases: 10 µM unless noted
DU-145 prostate = tested on: DU-145 prostate
K-562 leukemia = tested on: K-562 leukemia
MALME-3M melanoma = tested on: MALME-3M melanoma
MDA-MB-231 breast = tested on: MDA-MB-231 breast
RXF 393 renal = tested on: RXF 393 renal
SF-268 CNS = tested on: SF-268 CNS
SF-295 CNS = tested on: SF-295 CNS
SF-539 CNS = tested on: SF-539 CNS
UACC-257 melanoma = tested on: UACC-257 melanoma
M14 melanoma = tested on: M14 melanoma
HCT-15 colon = tested on: HCT-15 colon
HT29 colon = tested on: HT29 colon
SNB-75 CNS = tested on: SNB-75 CNS
SNB-19 CNS = tested on: SNB-19 CNS
U251 CNS = tested on: U251 CNS
PC-3 prostate = tested on: PC-3 prostate
SK-MEL-5 melanoma = tested on: SK-MEL-5 melanoma
UACC-62 melanoma = tested on: UACC-62 melanoma
LOX IMVI melanoma = tested on: LOX IMVI melanoma
SK-MEL-28 melanoma = tested on: SK-MEL-28 melanoma

| SMILES | growth (DU-145 prostate) | growth (K-562 leukemia) | growth (MALME-3M melanoma) | growth (MDA-MB-231 breast) | growth (RXF 393 renal) | growth (SF-268 CNS) | growth (SF-295 CNS) | growth (SF-539 CNS) | growth (UACC-257 melanoma) | growth (M14 melanoma) | growth (HCT-15 colon) | growth (HT29 colon) | growth (SNB-75 CNS) | growth (SNB-19 CNS) | growth (U251 CNS) | growth (PC-3 prostate) | growth (SK-MEL-5 melanoma) | growth (UACC-62 melanoma) | growth (LOX IMVI melanoma) | growth (SK-MEL-28 melanoma) |
| --- | --- | --- | --- | --- | --- | --- | --- | --- | --- | --- | --- | --- | --- | --- | --- | --- | --- | --- | --- | --- |
| Cc1nn(-c2ccccc2)c(-n2ccnc2)c1/C=N/Nc1nc(-c2ccc(Cl)c(Cl)c2)cs1 | 2.44% (active) | 18.7% | 22.5% | 6.68% (active) | -1.62% (active) | 41.8% | 57.7% | 59.3% | 62.7% | 45.1% | 23.8% | 17.1% | -2.39% (active) | 46% | 53.1% | 28.8% | 26.5% | 71.4% | 20.1% | 58.1% |
| C[C@H]1[C@H]2[C@H]3CC[C@@H]4[C@@]5(C)CC[C@H](O)C(C)(C)[C@@H]5CC[C@@]4(C)[C@]3(C)CC[C@]23CO[C@]1(C)[C@@H](C(=O)/C=C\c1cccnc1)C3 | 73.9% | 18% | 54.4% | 82.1% | 75.2% | 81.9% | 79.9% | 77.8% | 49.3% | 60.8% | 38.5% | 99.5% | 72.8% | 71.6% | 58.6% | 21.3% | 37% | 41.5% | 51.5% | 66.2% |
| CCc1cccc2c3c(sc12)C(c1ccc(F)cc1)C(C#N)=C(N)O3 (stereo not given) | 24.5% | 12.4% | 75.9% | 21.1% | 1.43% (active) | 54.5% | 8.12% (active) | 2.76% (active) | 74.2% | 19.2% | 14.5% | 12.7% | 24.1% | 39.8% | 29.2% | 20.4% | 27.4% | 39% | 14.6% | 60.5% |
| COc1cc(Nc2nc(NCCN)nc3cc[nH]c(=O)c23)cc(OC)c1 | 65% | 75.8% | 46.9% | 75.7% | 58.7% | 77.3% | 102% | 76.3% | 72.5% | 49.7% | 102% | 73.6% | 90.3% | 102% | 85.8% | 113% | 81.6% | 57.2% | 51.8% | 102% |
| Cc1ccc(NC2=C(Cl)C(=O)c3nc(C)ccc3C2=O)cc1 | -62.2% (active) | 6.64% (active) | -37.4% (active) | -80.3% (active) | -57.2% (active) | 66.8% | 62.1% | -85.6% (active) | -73.8% (active) | 29.1% | -77.1% (active) | 82.4% | -41.9% (active) | 47.3% | 41.3% | 29.9% | -90.8% (active) | -70.4% (active) | -78.2% (active) | -79% (active) |
| Cc1ccc2c(n1)C(=O)C(Cl)=C(Nc1ccccc1C(C)C)C2=O | 63.2% | 12% | 42.5% | 30.3% | 83.6% | 86.4% | 101% | 65.9% | 24.9% | 63% | 27.6% | 106% | 85.7% | 76.7% | 80.4% | 53.9% | 69% | 45.2% | 14.7% | 65.8% |
| CC(=O)OC[C@H]1OC(Sc2sc(C(=O)c3ccc(Cl)cc3)c(N)c2-c2nc3ccccc3s2)[C@H](OC(C)=O)[C@@H](OC(C)=O)[C@@H]1OC(C)=O (stereo not given in full) | 70.7% | 87.7% | 69.4% | 56.2% | 112% | 77.3% | 95.1% | 58.6% | 96.6% | 89.6% | 82.3% | 81% | 50.1% | 92.8% | 88.6% | 83.4% | 85.2% | 97.9% | 68.8% | 94.2% |
| COc1cc(C(=O)/C=C/c2ccc(OCCCCCC[P+](c3ccccc3)(c3ccccc3)c3ccccc3)cc2)cc(OC)c1OC | -1.64% (active) | 0.54% (active) | -37.9% (active) | -15.1% (active) | -47.3% (active) | -6.6% (active) | -23.4% (active) | -86.2% (active) | -21.4% (active) | -55.8% (active) | -54.7% (active) | -14.1% (active) | -11.1% (active) | -73.3% (active) | -100% (active) | -54.9% (active) | -100% (active) | -80.3% (active) | -100% (active) | -60.4% (active) |
| COc1ccc(C(=S)N2CCN(c3cccc(C)c3)CC2)cc1OC | 90.7% | 25.5% | 80% | 77.3% | 67.8% | 84.7% | 57.4% | 82.2% | 77.7% | 38.4% | 44.5% | 43.3% | 59.7% | 78.5% | 53.9% | 75.3% | 60.2% | 64% | 55.7% | 75.7% |
| CCCCCCN1C(=O)/C(=c2\sc3n(c2=O)C2C(NN=3)N(CC)C(=O)N2CC)c2ccccc21 (stereo not given) | 24.4% | 6.81% (active) | 6.95% (active) | 14.8% | 25.8% | 27.5% | -23% (active) | -54.9% (active) | 39.3% | 20.3% | 1.65% (active) | -24.7% (active) | -38.4% (active) | 22.5% | -21.3% (active) | 15.2% | 26.8% | 30.7% | -23% (active) | 35.1% |
| CCN(CC)Cc1cc(Nc2c3ccc(Cl)cc3nc3ccc(OC)cc23)ccc1O | 62.6% | 3.14% (active) | 112% | 45.7% | -12.6% (active) | 43.9% | 72.5% | 58.7% | -39.4% (active) | -67.5% (active) | 34.1% | 11.8% | 103% | 57.2% | 57% | 78% | 85.5% | 103% | 24.9% | -5.73% (active) |
| CC(C)c1cc(C(C)C)c(S(=O)(=O)Oc2ccc(NC(=O)c3ccc(Cl)cc3)cc2)c(C(C)C)c1 | 43.7% | 16.4% | 53.8% | 52.1% | 51.4% | 50.6% | 11.4% | 73.6% | 24.7% | 36.2% | 20.2% | 46.6% | 64.9% | 17.6% | 20.9% | 14% | 31.4% | 9.11% (active) | 33.5% | 56.8% |
| C=CCNc1ccc2c3c(cccc13)C(=O)N(N1C(=O)c3cccc4cccc(c34)C1=O)C2=O | 109% | 103% | 110% | 108% | 104% | 98.1% | 102% | 99.8% | 98.5% | 102% | 102% | 103% | 90.4% | 99.3% | 95.4% | 106% | 102% | 95.7% | 90.8% | 108% |
| COc1cc2cc(Oc3ccc(NC(=O)Nc4cc(C(F)(F)F)cc(C(F)(F)F)c4)cc3)c(C)nc2cc1OCCN1CCOCC1 | 24.9% | 6.68% (active) | 28.1% | 1.49% (active) | 26% | 27.8% | 7.59% (active) | 38.5% | 7.28% (active) | 17.6% | 13.4% | 10.9% | 36% | 23.8% | 8.71% (active) | 10.5% | -13.1% (active) | 45.9% | 20.7% | 51.2% |
| Cc1[nH]c(C(=O)Nc2ccc(C(=O)N3CCNCC3)cc2OC(C)C)c(Cl)c1Cl | 68.1% | -28.6% (active) | 72.6% | 22.9% | 71.3% | 74.4% | 107% | 80.8% | 101% | 45.5% | 49.7% | 9.76% (active) | 77.5% | 77.5% | 35.8% | 71.5% | 93.4% | 102% | -16% (active) | 105% |
